Rows were chosen to be rich in hits. Some 3.1% of all compounds tested hit in one or more screens of this group.
HIF-2a inh = HIF-2a inhibition. 0.72% of 360,000 active. inhibition, % at 18.8 µM. 786-0 RCC cells HIF-2a reporter, luciferase luminescence, overnight;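 active means inhibition of the luminescence signal of 40% or more relative to plate controls, in a single-dose primary screen at 18.75 µM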
CF NFkB block = cystic fibrosis NF-kB activation inhibition; KKLEB NF-kB-GFP reporter, PAF-induced, GFP fluorescence overnight; AID 588850; 0.86% of 360,000 active; inhibition, % at 5 µM;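 active means at least 50% inhibition at 5 µM, scaled per plate between neutral and stimulator controls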;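 further: PAF is a Pseudomonas aeruginosa culture filtrate used as stimulus; plate controls were PAF-stimulated DMSO wells for no effect and unstimulated DMSO wells for full effect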
TRAIL sens C8 = sensitizes caspase-8 expressing cells to TRAIL. NB7+C8 cells + TRAIL, ATPlite viability luminescence. inhibition (viability loss, TRAIL sensitization), % at 10 µM. 1% of 360,000 active. AID 624354;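 active means compounds causing at least 50% loss of cell viability in the single-dose screen, relative to plate controls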
PPC-1+TRAIL kill = compounds killing PPC-1 cancer cells with TRAIL present (potentiator screen, no TRAIL-free arm); PPC-1 cells + TRAIL, ATPLite viability luminescence; cell killing (% activity), % at 4 µM or 5 µM; 0.41% of 220,000 active; AID 1443;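 active means cell killing above 50% in the first pass at 4 µM, then a duplicate retest at 5 µM averaging 50% or more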;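 further: plate controls were cells with TRAIL plus DMSO for no effect and medium-only wells lacking cells for full effect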
Peg3 prom inh = Peg3 promoter activity inhibition | inhibition, % at 20 µM | 1.7% of 360,000 active | AID 588405 | HeLa PEG-Prom luciferase reporter, luminescence, overnight;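 active means inhibition of at least 50% at 20 µM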
KKLEB cytotox = reduces viability of KKLEB cystic fibrosis airway cells; 0.36% of 360,000 active; activity change (cytotoxicity), % at 5 µM; KKLEB CF airway cells viability, ATPlite luminescence, overnight; stronger effect = lower value; cells stimulated with P. aeruginosa culture filtrate; AID 602141;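 active means corrected activity change at or below -50% at 5 µM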
* marks the source's active call; other numbers are inactive results; · = not tested or not shown.

SMILES	HIF-2a inh	CF NFkB block	TRAIL sens C8	PPC-1+TRAIL kill	Peg3 prom inh	KKLEB cytotox
COc1cccc(/C=C2/Sc3ccc(C(=O)NCCN4CCCC4)cc3NC2=O)c1	12	8	35	·	91*	-6
OC(Cc1cccc(Br)c1)c1ncc(-c2cccc(C(F)(F)F)c2)[nH]1 (stereo not drawn)	-26	16	16	·	50*	-11
Cn1c(=N)n(CC(=O)c2ccc(Cl)c(Cl)c2)c2ccccc21	-62	-28	66*	·	81*	-33
CC(=O)c1c(C)[nH]c(C(=O)COc2ccc3ccc(=O)oc3c2)c1C	-1	-28	20	·	68*	-2
COc1ccc(S(=O)(=O)N2CCC(C(=O)NC3CCCC3)CC2)cc1C	10	13	2	·	1	-3
C=CCOc1ccc(C2NC(=O)c3ccccc3O2)cc1OC (stereo not drawn)	3	-15	-7	·	11	3
O=C(NC1CCCCC1)C(c1cccc2ccccc12)n1c(=O)c(-c2ccco2)nc2ccccc21 (stereo not drawn)	18	·	-14	·	·	·
CNC(=O)c1c(NC(=O)c2ccc(S(=O)(=O)N3CCCCC3)cc2)sc2c1CCN(C(C)C)C2	5	14	11	·	-9	-18
Nn1c(SCC(=O)Nc2cccnc2Cl)nnc1-c1ccccc1	-64	-4	-20	·	-40	0
O=C(O)CCSc1ccccn1	15	-9	3	8	27	2
CCN(CC)c1ccc(C(=O)NC(=S)Nc2cc(S(=O)(=O)N3CCOCC3)ccc2-n2cncn2)cc1	18	31	15	4	8	-71*
c1ccc2c(c1)oc1c(Nc3ccc(CN4CCOCC4)cc3)ncnc12	-177	-26	41	5	79*	-13
CCOC(=O)O[C@]1(C(=O)COC(=O)CC)CC[C@H]2[C@@H]3CCC4=CC(=O)C=C[C@]4(C)[C@H]3[C@@H](O)C[C@@]21C	16	77*	-10	·	-30	9
O=C(CCN1C(=O)c2ccccc2C1=O)Nc1ccc(-c2nc3ccccc3s2)cc1	-192	4	69*	1	-282	-7
Cc1ccc(C(NC(=O)C2CCCCC2)c2c(O)ccc3ccccc23)cc1 (stereo not drawn)	3	50	0	19	54*	-22
OC[C@H]1O[C@H](OC[C@H]2OC(O)[C@H](O)[C@@H](O)[C@@H]2O)[C@H](O)[C@@H](O)[C@@H]1O (stereo partly drawn)	-3	2	2	·	-8	-13
Cc1cc(C)c(CN2CCN(C(=O)CC[C@H]3O[C@@H](n4ccc(=O)[nH]c4=O)[C@H](O)[C@@H]3O)CC2)c(C)c1	17	-8	1	·	-2	15
c1ccc2c(c1)Nc1cc3ccccc3cc1S2	-143	-1	-9	10	-149	10
CCCC(=O)NC(c1ccc2c(c1)OCO2)c1cc(Cl)c2cccnc2c1O (stereo not drawn)	3	-11	43	26	55*	-8
Cc1ccc(C(NC(=O)N2CCCCC2)=C(Cl)Cl)cc1F	0	5	2	-7	53*	6
CCOC(=O)c1ccc2c(c1)NCc1cccc(OC)c1O2	-204	0	18	4	-205	0
O=C(Nc1ccc(F)c(Cl)c1)C1Cc2c(-c3ccc4c(c3)OCO4)ccnc2O1 (stereo not drawn)	0	9	14	·	14	-5
O=C1CCNc2cc3ccccc3cc21	10	10	12	52*	17	-8
COc1cc(-c2cc3nc(NCCOc4ccccc4)ccn3n2)cc(OC)c1OC	-84	-49	19	·	53*	-8
COc1ccc(OCC(=O)Nc2cc(OC)ccc2N2CCCCC2)cc1	16	21	9	·	39	-11
SMILES	HIF-2a inh	CF NFkB block	TRAIL sens C8	PPC-1+TRAIL kill	Peg3 prom inh	KKLEB cytotox
COc1cc(COCC(O)CN2CCN(CCN3C(=O)c4cccc5cccc(c45)C3=O)CC2)cc(OC)c1OC (stereo not drawn)	6	-34	-5	28	4	-3
O=C1C=C(Nc2ccc(F)cc2)c2ccccc2C1=O	-32	82*	58*	·	12	-19
O=[N+]([O-])c1ccc(/C=N/N=C/c2ccc([N+](=O)[O-])o2)o1	23	83*	13	10	105*	-47
CCOC(=O)N1CCC(Nc2c(N3CCN(c4cc(Cl)ccc4C)CC3)c(=O)c2=O)CC1	14	4	23	8	22	-6
Cc1ccc(C(=O)Nc2ncc(C)s2)o1	-127	-6	13	18	-219	5
Cc1ccc(CNc2ccc(N3CCOCC3)cc2)s1	-152	-6	68*	15	-172	-1
O=C(N/N=C/c1ccc(N2CCOCC2)cc1)c1ccccc1OCCOc1ccccc1	-3	11	-5	10	62*	-13
